# Hit rate of the full screen: of about 2,100 compounds, about 1,100 (52%) were called active. About 29% were inconclusive and are not listed. The set was probably picked from earlier hits. The list shows a part of the results. A number with no mark means an inactive call. The call rests on the fitted dose curve; in most records, active means well fitted inhibition curve with a large enough effect; inconclusive means small, poorly fitted or top-dose-only effect; inactive means no such curve, though single readings can be large or run the other way.
# Target: DNA dC->dU-editing enzyme APOBEC-3F (Homo sapiens) (UniProt Q8IUX4)
# Assay: qHTS for inhibitors of Vif-A3F interactions: Cherry picks counterscreen; further: nearly all actives have a fitted effect of over 65% in size
# Details: HeLa A3F-eYFP/Vif cells, eYFP fluorescence, 24 h; series mostly up to 46.1 µM; activity, negative = inhibitor: at the top concentration
# Procedure, shortened: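 HeLa cells stably expressing A3F-eYFP and Vif, cultured overnight, then treated 24 h at 37 degrees C with compounds at several concentrations; yellow fluorescence (488 nm Ex/500-530 nm Em) imaged on Acumen; MG132 positive control.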
# On the % scale 0 is the no-effect control and ±100 the full control effect; potency means the concentration at half of the fitted maximal effect.
# Chain of DNA dC->dU-editing enzyme APOBEC-3F (Homo sapiens) (Q8IUX4 whole entry, looked up): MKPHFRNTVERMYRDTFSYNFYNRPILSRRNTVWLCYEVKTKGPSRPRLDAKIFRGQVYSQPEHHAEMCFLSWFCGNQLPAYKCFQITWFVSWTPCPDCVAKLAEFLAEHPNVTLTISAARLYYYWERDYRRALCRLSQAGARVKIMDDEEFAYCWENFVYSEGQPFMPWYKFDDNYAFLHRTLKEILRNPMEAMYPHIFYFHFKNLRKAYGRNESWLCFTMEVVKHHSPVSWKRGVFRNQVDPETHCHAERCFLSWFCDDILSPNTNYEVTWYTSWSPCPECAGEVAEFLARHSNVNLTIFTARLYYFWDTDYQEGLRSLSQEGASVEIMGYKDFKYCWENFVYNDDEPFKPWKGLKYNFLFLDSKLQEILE
Compound,"activity, negative = inhibitor",Potency
CC(NC(=O)c1ccc(Nc2nc3ccccc3n3nnnc23)cc1)c1ccccc1 (stereo unspecified),–,18.4 µM (active)
CC(C)(C)C(=O)c1sc2nc(-c3cccs3)cc(C(F)(F)F)c2c1N,–,1.84 µM (active)
Cc1ccc(-c2cc(NC=O)c3ncc(-c4cnn(C)c4)n3c2)cc1,–,5.59 µM (active)
Cc1ccc(S(=O)(=O)c2cc3ccccc3oc2=Nc2ccc3c(c2)OCO3)cc1,-12.3%,–
COc1ccc(NC(=O)C2Cc3c(-c4cccc(NC(C)=O)c4)ccnc3O2)cn1 (stereo unspecified),–,7.9 µM (active)
COc1ccc(Cn2c(C)nc3c(c2=O)c2nc4ccccc4nc2n3Cc2ccco2)cc1,–,18.4 µM (active)
COc1ccc(NC(=O)CSc2ccc3c4c(cccc24)C(=O)c2ccccc2-3)cc1,–,14.6 µM (active)
C[n+]1ccc(/C=C/c2cc[n+](C)c3ccccc23)c2ccccc21,0.363%,–
CC(=O)c1sc2nc(-c3cccs3)cc(C(F)(F)F)c2c1N,–,16.4 µM (active)
COC(=O)Nc1ccc(S(=O)(=O)N2CCCc3ccccc32)cc1,–,5.59 µM (active)
Brc1ccc2c(c1)C(c1cccnc1)=NNC(c1cccs1)=N2,–,14 µM (active)
Cc1cc(Br)ccc1SCC(=O)OC/C(O)=C(\C#N)c1nc2ccccc2[nH]1,-16.4%,–
COc1ccc(NC(=S)Nc2ncccc2C)c(OC)c1,-8.96% [at 36.9 µM],–
Cc1cc(C)cc(NC(=O)Cn2cc(C(=O)C3CCCCC3)c3ccccc32)c1,–,16.4 µM (active)
CCC(=O)Nc1ccccc1-c1nc2ccccc2n(C(C)C(=O)Nc2ccc(OC)cc2)c1=O (stereo unspecified),–,16.4 µM (active)
COc1ccc2nc(C)cc(SCC(=O)N/N=C/c3cccc4ccccc34)c2c1,–,6.27 µM (active)
COc1ccc(Cl)cc1NC(=O)CSc1nc2c([nH]c3ccccc32)c(=O)n1-c1ccccc1,–,25.9 µM (active)
COc1ccc(/C=N/NC(=O)c2cccnc2)cc1CSc1ccccn1,–,3.14 µM (active)
O=C(/C=C/c1ccc([N+](=O)[O-])o1)NNC(=O)c1ccc(F)cc1,–,2.8 µM (active)
O=C1CC(c2ccccc2)Cc2[nH]c(=O)c(-c3nc(-c4cccc(Cl)c4)cs3)cc21 (stereo unspecified),–,4.11 µM (active)
CCS(=O)(=O)N1CCc2cc(C(=O)N3CCN(c4cccc(C(F)(F)F)c4)CC3)ccc21,-6.58%,–

Compound,"activity, negative = inhibitor",Potency
Cc1cc(C)nc(Nc2nc(C(N)Cc3ccccc3)cs2)n1 (stereo unspecified),–,14 µM (active)
CCOC(=O)C1=C(Cc2ccc(F)cc2)C(=O)c2ccccc2C1=O,–,16.4 µM (active)
CSCC[C@H](NC(=O)[C@H](Cc1ccccc1)n1c(=O)[nH]c2ccccc2c1=O)C(=O)N1CCC[C@@H]1C(=O)O,-11.6% [at 36.9 µM],–
CN(C)c1ccc(/C=C/c2ccnc3ccccc23)cc1,–,18.4 µM (active)
CN(C)c1ccc(C=Cc2nccc3ccccc23)cc1,–,14 µM (active)
COc1cc(OC)c(/C=C2\SC(=O)N(CC(=O)Nc3ccccc3F)C2=O)c(OC)c1,–,12.5 µM (active)
CCOC(=O)c1c(-c2ccc(OC)cc2)csc1/N=C/C1=C(O)CCCC1=O,-3.87%,–
Cc1ccc(-c2nc(SCCOc3ccccc3C)n3[nH]c(=O)cc3n2)cc1,4.56%,–
Cc1cccc(C(=O)NC(=S)N2CCc3ccccc3C2)c1,1.57%,–
COc1cc(/C=C(/C#N)c2nc3ccccc3[nH]2)ccc1OC(=O)c1ccco1,32.9% [at 36.9 µM],–
Cc1onc(-c2c(F)cccc2Cl)c1C(=O)O/N=C(\N)c1ccc([N+](=O)[O-])o1,-16.6% [at 36.9 µM],–
COc1ccc2nc3ccccc3nc2c1NC(=O)c1ccc(Br)cc1,–,16.4 µM (active)
O=C(NC1CCCCC1)c1cccc2c1C(=O)c1ccc(N3CCC(Cc4ccccc4)CC3)cc1S2(=O)=O,–,15.8 µM (active)
c1ccc(N=NC2=NN(c3ccccc3)CS2)cc1,0.0565%,–
Cc1cc(N2CCCC2)ccc1/C=C1/C(=O)N(C)C(=S)N1C,32.2%,–
COc1ccc(-n2c(O)c(/C=N/NS(=O)(=O)c3cccc([N+](=O)[O-])c3)c3ccccc3c2=O)cc1OC,–,14 µM (active)
NC(=O)c1ccc(NC(=O)C#Cc2ccccc2)cc1,-24.9% [at 36.9 µM],–
Cc1cc(NC(=O)Nc2nnc(N(C)Cc3ccccc3)s2)ccc1Br,0.433%,–
CC(C)=CCn1c2ccc(NC(=O)NCc3ccc(F)cc3)cc2c(=O)n1C,–,3.14 µM (active)
CCOC(=O)c1sc2cc([N+](=O)[O-])cc(SCC(C)C)c2c1N,–,2.31 µM (active)
O=C(Nc1ccccc1-c1nc2ccccc2[nH]1)c1ccc(N2C(=O)CCC2=O)cc1,–,16.4 µM (active)

Compound,"activity, negative = inhibitor",Potency
COc1ccc(-c2cc(-c3cccs3)nc3sc(C#N)c(N)c23)cc1,-19.5%,–
O=C(CCCCl)Oc1ccc2cc(-c3ccc4ccccc4n3)c(=O)oc2c1,19.5%,–
CC1(C)CCN2CCC(C)(C)c3c(O)ccc1c32,–,14 µM (active)
CCS(=O)(=O)c1nn2c(N)c(/C=C3/C=CC(=O)C(OC)=C3)c(=O)nc2s1,47.2%,–
COc1cc(SC)ccc1C(=O)N1CCN(c2ccccc2OC)CC1,–,3.53 µM (active)
CCOc1ccc(N/C=C/C(=O)c2cc(OC)c(OC)c(OC)c2)cc1,–,15.8 µM (active)
Cc1nnc(NC(=O)c2sc3nc(-c4cccs4)cc(C(F)(F)F)c3c2N)s1,–,6.51 µM (active)
COc1ccc2[nH]c(C(=O)N/N=C/c3ccc(OC)c(O)c3)cc2c1,–,3.14 µM (active)
COc1ccc(-c2nnc(SCC(=O)NCc3ccccc3)nc2-c2ccc(OC)c(OC)c2)cc1OC,–,5.17 µM (active)
CCOc1ccc(-c2cc(C(=O)N/N=C(\C)c3cccnc3)c3ccccc3n2)cc1,-1.35% [at 36.9 µM],–
N=c1n(CC(=O)c2ccc([N+](=O)[O-])cc2)c2ccccc2n1Cc1ccccc1,–,20.6 µM (active)
COc1cc(CNCCSc2nnnn2C)ccc1OCc1c(F)cccc1Cl,4.43%,–
CC(=O)Nc1sc2c(c1-c1nc3ccccc3s1)CCN(C(C)C)C2,–,3.26 µM (active)
Cc1ccc(NC(=O)/C=C/c2ccc([N+](=O)[O-])s2)c(C)c1,–,18.4 µM (active)
OCCCn1c(C2CCCN2c2nc(-c3ccc(Cl)cc3)cs2)nc2cc(Cl)c(Cl)cc21 (stereo unspecified),-7.33%,–
COc1ccc(-c2nc3c4ccccc4ccn3c2Cc2ccsc2)cc1OC,-14.4% [at 36.9 µM],–
Cc1nc2c3cc(F)ccc3n(Cc3ccccc3F)c2s1,–,12.5 µM (active)
COc1cc(C=C2C(=O)c3ccccc3C2=O)cc(OC)c1OC,-9.75%,–
COc1ccc(/C=N/NC(=O)c2cccnc2)cc1COc1ccc(NC(C)=O)cc1,–,12.5 µM (active)

# From PubChem BioAssay AID651815 (National Center for Advancing Translational Sciences (NCATS), 2012)
